Measurements published in PubChem BioAssay.
Activity calls are given as the source filed them. Unless noted, how the calls were made is not given here.

Experiments:
[1] = system: XIP peptide (Xip251-270) binding; test: small-molecule binders of XIP peptide, primary screen, biochemical, small-molecule microarray, fluorescence 635/667 nm, 0.1 µg/mL protein (AID 1182); conditions: fluorescent protein binding, 635 nm, higher = more signal, called active from +8 up or from −8 down
XIP peptide (Xip251-270) = test: small-molecule binders of XIP peptide, primary screen, biochemical, small-molecule microarray, fluorescence 635/667 nm, 0.5 µg/mL protein (AID 1183); conditions: small-molecule microarray binding, fluorescence 635 nm; higher = more signal
[2] = Plasmodium falciparum growth inhibition, primary screen, strain 3D7, DAPI fluorescence, 100 nL (AID 1184);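 further: parasites grown inside human red blood cells in medium with human serum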; conditions: P. falciparum 3D7 growth, 3 d, higher = more signal
[3] = biological target: Homeobox protein Hox-A13 (Mus musculus) (UniProt Q62424); test: inhibitors of HoxA13-DNA binding, primary screen, biochemical, fluorescence polarization, labeled oligonucleotide (AID 1185); conditions: 15 min, higher = more signal, called active from +8 up or from −8 down
[4] = inhibitors of hydroxyurea-induced Chk1 phosphorylation, primary screen, imaging, HeLa, phospho-Chk1 antibody, percent positive cells (AID 1186); conditions: hydroxyurea-induced phospho-Chk1 immunofluorescence imaging, higher = more signal
[5] = inhibitors of hydroxyurea-induced Chk1 phosphorylation, primary screen, imaging, HeLa, phospho-Chk1 nuclear intensity (AID 1187); conditions: hydroxyurea-induced phospho-Chk1 immunofluorescence imaging, higher = more signal

Chain of Homeobox protein Hox-A13 (Mus musculus) (Q62424 whole entry, looked up): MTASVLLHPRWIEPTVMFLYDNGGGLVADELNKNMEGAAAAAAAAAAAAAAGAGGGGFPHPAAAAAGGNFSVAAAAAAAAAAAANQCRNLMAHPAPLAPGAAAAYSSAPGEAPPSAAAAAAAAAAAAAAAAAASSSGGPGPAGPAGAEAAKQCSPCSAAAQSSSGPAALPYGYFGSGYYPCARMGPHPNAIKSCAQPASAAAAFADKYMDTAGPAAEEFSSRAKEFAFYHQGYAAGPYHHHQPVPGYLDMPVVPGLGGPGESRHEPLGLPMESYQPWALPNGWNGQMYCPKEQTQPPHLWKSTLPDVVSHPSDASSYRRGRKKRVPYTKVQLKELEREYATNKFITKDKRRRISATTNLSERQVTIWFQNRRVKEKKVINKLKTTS

Row | SMILES | composite z-score [1] | composite z-score (XIP peptide (Xip251-270)) | z-score [2] | z-score [3] | z-score [4] | z-score [5]
1 | CCOC(=O)C[C@H]1[C@H](OC(=O)c2cc3ccccc3oc2=O)[C@@H](NC(=O)c2ccc3ccccc3n2)c2cc(OCCCO)ccc2N1C(=O)c1ccc2ccccc2n1 | -0.276 (inactive) | 0.484 | -1.15 | -1.29 (inactive) | -0.443 (inactive) | -0.134 (inactive)
2 | COCCOC(=O)N1C(=O)[C@@]2(c3cc(C#CCC(C(=O)OC)C(=O)OC)ccc31)[C@H](C(=O)N1CCCCCCC1)[C@H]1C(=O)O[C@H](c3ccccc3)[C@H](c3ccccc3)N1[C@@H]2c1ccc(O)cc1 | 0.825 (inactive) | 0.729 | -2.22 | -0.454 (inactive) | -0.15 (inactive) | -0.367 (inactive)
3 | COc1cc2c(cc1OC)CN(C(=O)[C@@H]1[C@H]3C(=O)O[C@H](c4ccccc4)[C@H](c4ccccc4)N3[C@H](c3ccc(O)cc3)[C@@]13C(=O)Nc1ccc(C#CCNC(N)=O)cc13)CC2 | 0.503 (inactive) | -0.0161 | -0.656 | -1.67 (inactive) | 0.259 (inactive) | 0.278 (inactive)
4 | Cc1cc(C)c(C(O)C2C=CC3C(=O)N(c4ccccc4)C(=O)C3N2Nc2ccccc2)c(C)c1 (centres undefined) | 0.733 (inactive) | 0.79 | -0.0689 | -3.33 (inactive) | 0.826 (inactive) | 0.41 (inactive)
5 | CC1CC/C=C\[C@H]2OC34C=CCN(c5ccc(Cl)cc5)C(=O)[C@H]3N(C(CO)C(C)C)C(=O)[C@]4(C)C2C(=O)O1 (some centres undefined) | -0.279 (inactive) | 0.277 | -0.0809 | -5.44 (inactive) | -0.466 (inactive) | -0.512 (inactive)
6 | [N-]=[N+]=NCc1ccccc1C[C@@]1(C(=O)NCCN2CCOCC2)N=C(c2ccc(OCCCO)cc2)O[C@@H]1c1ccccc1CN=[N+]=[N-] | 0.607 (inactive) | 0.743 | -2.22 | -11.2 (active) | 0.243 (inactive) | 0.693 (inactive)
7 | NC(=O)NCC#Cc1ccc2c(c1)[C@]1(C(=O)N2)[C@H](c2ccc(O)cc2)N2[C@H](c3ccccc3)[C@H](c3ccccc3)OC(=O)[C@H]2[C@@H]1C(=O)NC[C@H](O)c1ccccc1 | -0.0884 (inactive) | -0.294 | -0.547 | -0.93 (inactive) | -0.186 (inactive) | -0.151 (inactive)
8 | O=C1O[C@@H](c2ccccc2)[C@@H](c2ccccc2)N2[C@@H](c3ccc(O)cc3)[C@]3(C(=O)Nc4ccc(C#CC5(O)CCCCCC5)cc43)[C@@H](C(=O)N3CCN(c4ncccn4)CC3)[C@H]12 | 0.328 (inactive) | 0.559 | -2.02 | -1.72 (inactive) | -0.206 (inactive) | -0.624 (inactive)
9 | COc1cc(C(O)C2C=CC3C(=O)N(C)C(=O)C3N2NC(=O)OC(C)(C)C)cc(OC)c1OC (centres undefined) | 1.56 (inactive) | 0.157 | -0.361 | -1.27 (inactive) | 0.873 (inactive) | 0.571 (inactive)
10 | CCCC=C(CCC)[C@@H](NS(=O)(=O)c1cccc2cccnc12)c1ccc(C(=O)OC)cc1 | -0.357 (inactive) | 0.315 | -0.271 | -2.22 (inactive) | -0.767 (inactive) | -0.492 (inactive)
11 | CC[C@@H]1[C@@H]2C3C(=O)N(CC)C(=O)C3CC(=O)[C@@H]2[C@H](c2ccc(C)cc2)N1S(=O)(=O)c1ccc(C)cc1 (some centres undefined) | -0.363 (inactive) | 0.73 | -0.226 | -3.54 (inactive) | -1.51 (inactive) | -1.33 (inactive)
12 | C[C@@H]1ON(c2ccccc2)[C@H](c2ccccc2)[C@H]1C(=O)N1C(=O)OC[C@H]1Cc1ccccc1 | 0.0959 (inactive) | 0.351 | -1.96 | -1.4 (inactive) | -0.673 (inactive) | -0.308 (inactive)
13 | CC(=O)NCCCC[C@@H]1NC(=O)[C@H]2C[C@@H](C(=O)NCCCCCN)[C@@H](c3cccc(OCCO)c3)N2C1=O | 0.149 (inactive) | 0.654 | 0.184 | -2.28 (inactive) | -1.11 (inactive) | -0.661 (inactive)
14 | C=CCNC(=O)[C@H]1[C@@H]2C(=O)O[C@@H](c3ccccc3)[C@@H](c3ccccc3)N2[C@@H](c2ccc(OCCO)cc2)[C@]12C(=O)N(C(=O)OCCOC)c1ccc(C#CC3=CCCCC3)cc12 | 0.377 (inactive) | 0.799 | -2.22 | 2.62 (inactive) | -0.142 (inactive) | -0.108 (inactive)
15 | COc1cc(C(O)C2C=CC3C(=O)NC(=O)C3N2Nc2ccc(Cl)cc2Cl)cc(OC)c1OC (centres undefined) | 0.587 (inactive) | 0.619 | -0.395 | -6.07 (inactive) | 0.136 (inactive) | 0.148 (inactive)
16 | CC(C)N1CC=CC23O[C@@H]4C=CCOC(=O)[C@@H]4[C@H]2C(=O)N(CCCCCCO)[C@@H]3C1=O (some centres undefined) | -0.0725 (inactive) | -0.262 | -0.511 | -3.69 (inactive) | 0.477 (inactive) | 0.454 (inactive)
17 | COc1ccc(C(=O)Nc2ccc(CN3C(=O)[C@@]4(O[C@@H](CC(=O)N5Cc6ccccc6C[C@H]5CO)[C@H]([Si](C)(C)c5ccc(OC)cc5)[C@H]4C)c4ccccc43)cc2)cc1 | 1.38 (inactive) | 0.701 | -1.23 | -2.48 (inactive) | 0.175 (inactive) | 0.514 (inactive)

Row | SMILES | composite z-score [1] | composite z-score (XIP peptide (Xip251-270)) | z-score [2] | z-score [3] | z-score [4] | z-score [5]
18 | C=C[C@@H](O)[C@H]1CC(c2ccccc2)=NO1 | 0.465 (inactive) | -0.299 | 0.99 | -0.345 (inactive) | -0.386 (inactive) | -0.573 (inactive)
19 | CCCCC(CC)C(O)C1C=CC2C(=O)NC(=O)C2N1Nc1ccccn1 (centres undefined) | 0.327 (inactive) | 0.781 | 0.133 | -3.87 (inactive) | 0.0438 (inactive) | -0.119 (inactive)
20 | CCCNC(=O)[C@@H]1c2ccccc2C(=O)N(CC23CC4CC(CC(C4)C2)C3)[C@H]1c1ccc(CO)cc1 | 1.67 (inactive) | 0.773 | -2.3 | -4.87 (inactive) | 0.118 (inactive) | 0.0519 (inactive)
21 | C=C(C(=O)CC[C@H](OC(=O)c1cccnc1)c1ccc(OCCO)cc1)C(C)C | 0.538 (inactive) | 0.551 | -2.02 | -4.81 (inactive) | 0.387 (inactive) | 0.05 (inactive)
22 | C=CCOC(=O)[C@@H]1[C@H]2C(=O)O[C@H](c3ccccc3)[C@H](c3ccccc3)N2[C@H](c2ccc(OCCOC(=O)[C@H]3C[C@H]4C(=O)N[C@@H](Cc5ccccc5)C(=O)N4[C@H]3c3cccc(OCCO)c3)cc2)[C@@]12C(=O)Nc1ccc(I)cc12 | 2.12 (inactive) | 0.813 | 0.143 | 6.79 (inactive) | -0.173 (inactive) | 0.0575 (inactive)
23 | C[N+](C)(C)CCCCCCNC(=O)[C@@H]1C[C@@H]2C(=O)NCC(=O)N2[C@@H]1c1cccc(OCCO)c1 | 0.525 (inactive) | 0.421 | -0.848 | -4.4 (inactive) | -0.177 (inactive) | -0.261 (inactive)
24 | COCCCNC(=O)[C@@]1(Cc2ccccc2)COC(c2ccc(OCCCO)cc2)=N1 | 0.506 (inactive) | 0.811 | -0.723 | -4.31 (inactive) | -0.0447 (inactive) | -0.109 (inactive)
25 | O=C1O[C@H](c2ccccc2)[C@H](c2ccccc2)N2[C@H]1[C@@H](C(=O)N1CCCCCCC1)[C@]1(C(=O)Nc3ccccc31)[C@H]2c1ccc(O)cc1 | 4.72 (inactive) | 0.943 | 0.61 | 2.7 (inactive) | 0.323 (inactive) | 0.725 (inactive)
26 | COc1ccc([Si](C)(C)[C@@H]2[C@@H](CCO)O[C@]3(C(=O)N(Cc4ccccc4)c4ccc(N5CCCCC5=O)cc43)[C@H]2C)cc1 | 2.38 (inactive) | 0.565 | -2.89 | -4.29 (inactive) | -1.71 (inactive) | -1.73 (inactive)
27 | Cc1ccc(N2C(=O)c3ccccc3[C@](C)(C(=O)NC(C)C)[C@@H]2c2ccc(CO)cc2)nc1 | -0.224 (inactive) | 0.677 | -0.736 | -0.858 (inactive) | 0.0932 (inactive) | 0.205 (inactive)
28 | CN(C)C(=O)[C@@]1(CCC(=O)OC(C)(C)C)N=C(c2ccc(OCCCO)cc2)O[C@H]1c1ccccc1N=[N+]=[N-] | 1.55 (inactive) | 0.825 | -2.36 | -5.33 (inactive) | -0.146 (inactive) | -0.222 (inactive)
29 | COCC1=C([C@H](O)CCc2ccccc2)[C@H](CO)[C@@H]2C(=O)N(C)C(=O)[C@@H]2C1 | -0.328 (inactive) | 0.104 | -0.119 | -6.06 (inactive) | -0.32 (inactive) | -0.523 (inactive)
30 | CC(C)(C)OC(=O)CC[C@]1(C(=O)O)COC(c2ccc(OCCCO)cc2)=N1 | 3.69 (inactive) | 0.532 | 1.22 | -1.32 (inactive) | -0.325 (inactive) | -0.122 (inactive)
31 | CCCNC(=O)[C@@]1(Sc2ccc(C)cc2)CC(=O)N(Cc2ccccc2)[C@@H]1c1ccc(CO)cc1I | 0.334 (inactive) | 0.889 | 0.179 | -2.54 (inactive) | 0.264 (inactive) | 0.372 (inactive)
32 | CCCCC(=C=CC[C@H](O)c1ccccc1OCCO)C[C@H](O)c1ccccn1 | 0.418 (inactive) | 0.318 | -0.966 | -3.35 (inactive) | 0.305 (inactive) | 0.113 (inactive)
33 | O=C1O[C@H](c2ccccc2)[C@H](c2ccccc2)N2[C@H]1[C@@H](C(=O)N1CCN(c3ncccn3)CC1)[C@]1(C(=O)Nc3ccc(C#CCCO)cc31)[C@H]2c1ccc(OCCO)cc1 | 0.756 (inactive) | 0.853 | -1.9 | -0.587 (inactive) | 0.177 (inactive) | 0.923 (inactive)
34 | COCCOC(=O)N1C(=O)[C@@]2(c3cc(C#CC4(O)CCCCCC4)ccc31)[C@H](C(=O)NC[C@H](O)c1ccccc1)[C@H]1C(=O)O[C@H](c3ccccc3)[C@H](c3ccccc3)N1[C@@H]2c1ccc(OCCO)cc1 | -0.274 (inactive) | 0.624 | -1.19 | -0.375 (inactive) | 0.0542 (inactive) | 0.167 (inactive)
